p53null 32C kill: selectivity test: cytotoxicity in p53 null cells, permissive temperature; hit rate 0.62% among 55,000; Potency, µM (top dose mostly 46.1 µM), without a hit: top-dose activity change, negative = cytotoxicity, most hits filed as cytotoxic; H1299-neo p53 null cells, ATP luminescence, 24 h, 32C;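 note: 0% = DMSO only and -100% = full killing by 100 µM tamoxifen; nearly all actives have a fitted effect of over 55% in size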
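Luminescent ATP readout gave cell viability of p53-null H1299-neo cells after a 24 h compound exposure at the permissive 32C. Titrations ran up to 46 uM, and AC50s were fitted with the standard Hill equation.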
OvCa metastasis: inhibitors of ovarian cancer cell adhesion and invasion in omental model; Potency, µM (series often up to 45.8 µM), for the others: top-dose activity change, negative = inhibition, hits mostly inhibitors; AID 1963576; SKOV3ip1-GFP adhesion/invasion on 3D omental model, fluorescence; hit rate 0.1% among 46,000;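 note: plate controls were DMSO wells for no effect and tomatine positive control wells for full effect; nearly all actives have a fitted effect of over 65% in size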
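A 3D layer of primary human omental fibroblasts, mesothelial cells, fibronectin and collagen I, grown 48 hr, received SKOV3ip1-GFP cells in serum-free medium plus compounds at 0.36-46 umol/L. After 2 hr RT and 16 hr 37 C, fixed adherent GFP cells were counted; normalized to DMSO and tomatine.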
p53null 39C tox: p53 null cell cytotoxicity, nonpermissive temperature. H1299 p53-null (neo) cells, 39C, ATPlite viability, 24 h. Potency, µM (doses to about 46.1 µM), without a hit: at the top dose activity, negative = cell killing, actives largely listed as cytotoxic. hit rate 0.97% among 55,000. AID 904;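 note: 0% = DMSO only and -100% = full killing by 100 µM tamoxifen; nearly all actives have a fitted effect of over 50% in size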
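Following overnight plating at 37C (600 cells/well), H1299-neo or H1299-p53A138V cells are dosed up to 46 uM. Incubation lasts 24 hr at 39C before ATP detection.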
S16 F2sN tox: cytotoxicity in S16 Pmp22-F2sN Schwann cells; S16 Pmp22-F2sN Schwann cells viability, CellTiter-Glo, 24 h; Potency, µM (highest dose often 57.5 µM), inactives show at the top dose activity change, negative = cytotoxicity, most hits filed as cytotoxic; hit rate 0.48% among 43,000; AID 1508642; note: nearly all actives have a fitted effect of over 65% in size
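Rat S16 Schwann reporter line, 24 h treatment with library compounds delivered at 23 nL per well. Cell viability by CellTiter-Glo luminescence.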
mTORC1 inh: reduces mTORC1 signaling in Tsc2 and p53 null MEF cells; Tsc2-/- p53-/- MEF, phospho-rpS6 immunofluorescence/PI, 24 h; Potency, µM (doses to about 38.3 µM), for inactives: at the highest dose activity change, negative = inhibition, hits mostly inhibitors; hit rate 0.78% among 44,000;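 note: plate controls were DMSO for no effect and rapamycin for full effect; nearly all actives have a fitted effect of over 50% in size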
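Immunofluorescence of rpS6 phosphorylation in Tsc2-/-, p53-/- MEFs after 24 h compound exposure, normalized to propidium iodide signal. Activity is expressed as % positive cells, thresholded with 7.5 nM rapamycin.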
PMP22 txn prim: PMP22 gene transcription modulation; hit rate 2% among 43,000; Potency, µM (highest dose often 57.5 µM), inactives show at the top dose activity change, negative = inhibition, hits mostly inhibitors; S16 Pmp22-F2sN Schwann cells (luciferase reporters placed in the Pmp22 gene), FLuc/NLuc coincidence luminescence, 24 h; active = clear falling dose curves in both reporters; inconclusive = both reporters move, but less clearly or upward; inactive = either reporter flat; the % is the NLuc reporter signal
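Transcriptional readout in edited S16(c9) cells: two luciferases reported from the Pmp22 locus, measured in turn after 24 h compound incubation.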
Numbers without * were called inactive; i = inactive; ? = inconclusive; nt = not tested or not shown. Compounds with a hit are over-represented: about 3% of the library has one in this group of screens. Unless noted, calls come from the whole dose curve; as a rule, active = well fitted curve in the direction sought with a large enough effect; inconclusive = small, poorly fitted or top-dose-only effect, or another doubt; inactive = no such curve, though single readings can be large; an effect the other way counts as inactive or inconclusive. Unless noted, % is set by controls: 0 for no effect and ±100 for the full control effect; potency is the fitted concentration of half-maximal effect.

SMILES	p53null 32C kill	OvCa metastasis	p53null 39C tox	S16 F2sN tox	mTORC1 inh	PMP22 txn prim
Cc1c(Cl)cccc1-c1ccc(/C=C(\C#N)c2nc3ccccc3[nH]2)o1	?	-21.6%	10µM*	-9.8%	-28.8%	?
Cc1ccnc(NC(=O)/C=C/c2cccs2)c1	10µM*	nt	nt	nt	nt	nt
Cc1ccc(Nc2nc3nonc3nc2Nc2cccc(C(F)(F)F)c2)cc1Cl	-23.5%	-16.0%	?	11.2µM*	?	7.61µM*
C[C@]12C=CC(=O)N[C@@H]1CC[C@H]1[C@H]3CC[C@@H](C(=O)Nc4cc(C(F)(F)F)ccc4C(F)(F)F)[C@@]3(C)CC[C@@H]12	nt	-6.2%	nt	nt	nt	nt
CC1=C[C@@H]2[C@@H]([C@@H](O)C[C@@]3(C)[C@H]2C[C@@H](C)[C@]3(O)C(=O)CO)[C@@]2(C)Cc3cnn(-c4ccccc4)c3C=C12	nt	-18.2%	nt	nt	nt	nt
CCN1CCc2c(sc(-n3cccc3)c2C(C)NC(=O)Nc2ccc(Br)cc2)C1 (stereo unspecified)	-1.5%	?	-9.1%	-1.0%	-2.8%	?
Cc1cc(S(=O)(=O)Nc2ccc3oc4c(c3c2)CCCC4)ccc1Cl	?	-9.7%	17.8µM*	16.8%	-1.5%	?
COc1ccc(C(=O)Nc2ccc3nc(N4CCC(C)CC4)cc(C)c3c2)cc1	?	-0.5%	?	13.7%	-7.5%	-7.3%
COc1cc(N2CCC(C(N)=O)CC2)ccc1Nc1nc(N)c(Cl)c(Nc2ccccc2S(=O)(=O)C(C)C)n1	nt	9.0%	nt	nt	nt	nt
Cc1ccc(NC(=O)c2c(C)oc3ccc(O)c(CN(C)Cc4ccccc4)c23)c(C)c1	-8.0%	?	12.2%	-26.7%	14.7µM*	?
CC(=O)C1=C(c2ccc(Cl)c(Cl)c2)N(C(C)=O)n2cnnc2S1	12.1%	?	-22.5%	?	14.7µM*	?
Cc1cccc2c1N(CCOc1ccc(C(C)(C)C)cc1)C(=O)C2=O	-12.9%	nt	nt	nt	nt	nt
CCCCN(C)CC(O)Cn1cc(/C=C/C(=O)c2ccc(Br)cc2)c2ccccc21 (stereo unspecified)	?	?	12.6µM*	?	?	?
CCOC(=O)c1ccc(N2C(=O)c3n[nH]c(-c4ccco4)c3C2c2ccc(O)c(OCC)c2)cc1 (stereo unspecified)	7.8%	-1.7%	26.8%	?	?	?
COc1ccc(C)cc1Nc1nc(N)c2cc(OC)c(OC)cc2n1	?	?	10µM*	?	?	?
O=C(NCC1CCN(Cc2cccc(Cl)c2)CC1)Nc1ccc(F)c(Cl)c1	4.5%	20µM*	?	?	18.5µM*	-33.1%
C=CCOc1c(Br)cc(CNc2ccc(NC(=O)C(C)C)cc2)cc1OCC	-23.6%	nt	nt	nt	nt	nt
CCOc1ccc(NC(=O)c2ccc3c(c2)nnn3C2CCCC2)cc1	-5.2%	i	-11.1%	-30.2%	0.0%	?
CCN(CC)CCNC(=O)c1ccc2c(=O)n3nc(Nc4ccccc4OC)sc3nc2c1	-19.4%	i	?	10.8%	-0.4%	?
CN(C(=O)c1cccc(Nc2ccc(-c3ccc4c(c3)OCCO4)nn2)c1)C1CCCCC1	11.2µM*	nt	12.6µM*	nt	nt	nt
O=C(CCS(=O)(=O)c1nc(-c2cccs2)cc(C(F)(F)F)n1)Nc1cccc(O)c1	8.8%	?	91.0%	?	13.1µM*	?
COc1ccc(OC(=O)c2cc(-c3ccc4c(c3)OCCO4)on2)cc1	12.6µM*	-9.7%	?	1.0%	-9.5%	-16.4%
CCOC(=O)c1ccc(N2C(=O)c3n[nH]c(-c4cccs4)c3C2c2cccc(F)c2)cc1 (stereo unspecified)	89.1%	?	?	-17.2%	18.5µM*	?
CC(C)COc1ccc(C(=O)Nc2nnc(S(=O)(=O)N(C)Cc3ccco3)s2)cc1	?	i	10µM*	19.2%	2.1%	-7.2%
C[C@@]1(C(=O)Nc2ccc(F)nc2)CCCN1c1nc(Nc2cc(C3CC3)[nH]n2)c2cccn2n1	nt	-26.0%	nt	nt	nt	nt
SMILES	p53null 32C kill	OvCa metastasis	p53null 39C tox	S16 F2sN tox	mTORC1 inh	PMP22 txn prim
O=C(Nc1cc2cc[nH]c2cn1)c1ccccc1	nt	6.6%	nt	nt	nt	nt
Cc1nc(-c2cccc(NC(=O)c3cccs3)c2)cs1	1.7%	nt	-9.3%	nt	nt	nt
CCOC(=O)c1c(-c2ccccc2)csc1NC(=O)c1nc(S(=O)(=O)CC)ncc1Cl	13.4%	?	?	11.2µM*	?	4.5µM*
CCc1ccc2oc(-c3cccc(NC(=O)c4cc5ccccc5o4)c3)nc2c1	-6.0%	i	-10.5%	1.4%	?	0.9%
O=C(/C=C/c1cn(CC(O)CN2CCCCCC2)c2ccccc12)c1ccc(Br)cc1 (stereo unspecified)	0.5%	-4.7%	15.8µM*	-9.2%	?	?
CNC1CCC(N(Cc2cccc(-c3ccncc3)c2)C(=O)c2sc3ccccc3c2Cl)CC1 (stereo unspecified)	nt	-22.3%	nt	nt	nt	nt
COC[C@@H](c1ccc(C(F)(F)F)cc1)N1CCN(C2(C)CCN(C(=O)c3c(C)ncnc3C)CC2)C[C@H]1C	nt	0.6%	nt	nt	nt	nt
COc1ccc(C(=O)/C=C/c2cn(CC(O)CN3CCCCCC3)c3ccccc23)cc1OC (stereo unspecified)	0.7%	-15.1%	?	-19.8%	-15.4%	?
CC(=O)c1ccc(N2CCN(S(=O)(=O)c3ccc4c(c3)CC(C)N4C(=O)C3CCC3)CC2)cc1 (stereo unspecified)	-6.1%	i	-10.6%	?	-7.3%	12.8µM*
CCCC1=Nc2cc(C(=O)NCc3ccccc3)ccc2Sc2ccccc21	18.0%	?	12.9%	?	?	11.5µM*
COc1ccccc1Nc1c2c(nc3ccc(NC(=O)c4ccc(N(C)C)cc4)cc13)CCCC2	5.1%	?	5.5%	?	5.21µM*	?
CCN(C(=O)C1CCN(S(=O)(=O)c2ccc3c(c2)CCCN3C(C)=O)CC1)c1cccc(C)c1	-0.1%	-23.5%	21.9%	-9.7%	-4.8%	?
COc1ccc(-n2nc3c(N4CCC(C(=O)NCc5cccc(F)c5)CC4)nnc(C)c3c2C)cc1	-12.0%	-25.0%	3.16µM*	?	-1.2%	?
O=[N+]([O-])c1cn2c(n1)OC[C@@H](OCc1ccc(OC(F)(F)F)cc1)C2	nt	1.8%	nt	nt	nt	nt
CSc1cccc(NC(=O)c2ccc3c(c2)CCCN3S(C)(=O)=O)c1	12.6µM*	-2.8%	?	-24.5%	-3.1%	?

From PubChem BioAssay
